In PubChem BioAssay AID588497 (NMMLSC, 2011):
The whole screen tested about 360,000 compounds, of which about 780 (0.22%) were called active. Not shown: some 4% with an inconclusive outcome. The sample holds actives, similar compounds and a random draw of the others, so the mix is not that of the screen. Rule as the data show it: active = inhibition above about 35% (passing the limit was not always enough); inconclusive = no clear call, values can overlap the other calls.

Tested on: Botulinum neurotoxin type F light chain protease (Clostridium botulinum)
Assay: BoNT/F light chain protease inhibitors, primary screen, biochemical, flow cytometry, MLPCN library (AID 588497); also: plate controls were buffer without enzyme for full effect and enzyme alone for no effect
Conditions: Multiplex microsphere protease cleavage assay, at 10 µM, stronger effect = higher value

| Compound | inhibition |
| --- | --- |
| CN(Cc1ccccc1F)c1cc2c(c3c1ccn3C)C1CCC2O1 (configuration not stated) | 3.2% (inactive) |
| CC(C)N(CC#CCC1(O)c2ccccc2-c2ccccc21)C(C)C | 37.1% (active) |
| CC1=C(C(=O)N(C(C)C)C(C)C)CC(CC(=O)NCCCCc2ccccc2)C(=O)N1CCC1=CCCCC1 (configuration not stated) | -9.4% (inactive) |
| Cc1ccc2[nH]c(=O)c(CN(CCCN(C)C)C(=O)Nc3cccc(Cl)c3)cc2c1 | 1% (inactive) |
| COc1ccccc1N1CCN(CC(=O)NC(=O)NCc2ccco2)CC1 | -6.6% (inactive) |
| O=C(Nc1nnc([C@H]2C[C@H](O)[C@@H](CO)O2)s1)c1cccc(Cl)c1 | 2.2% (inactive) |
| CCOc1ccc(NC(=O)CC2NCCNC2=O)cc1 (configuration not stated) | -3.7% (inactive) |
| CC(=NNC(=S)N1CCCCCC1)c1ccccn1 | 55% (active) |
| COc1ccccc1-n1cn[nH]c1=S | 0.3% (inactive) |
| O=C(Nc1nnc(SCc2c(Cl)cccc2Cl)s1)C1CCCO1 (configuration not stated) | -21.4% (inactive) |
| Cc1ccc(Cc2c(-c3ccc(Cl)cc3)nc3c4ccccc4ccn23)cc1 | -5.5% (inactive) |
| C=CCn1c(SCc2c(C)noc2C)nc2sc3c(c2c1=O)CCC(C)C3 (configuration not stated) | -1.6% (inactive) |
| c1ccc(Cc2c(-c3ccco3)nc3c4ccccc4ccn23)cc1 | 4.5% (inactive) |
| COc1ccc(CN2C3CCCC2CC(NC(=O)c2cccc(F)c2)C3)cc1 (configuration not stated) | -2.5% (inactive) |
| CC(C)Oc1cc(F)ccc1-c1cc(C(=O)Nc2cccc(Cl)c2)[nH]n1 | -7.1% (inactive) |
| COc1ccccc1CNC(=O)c1cc(-c2cc(Cl)ccc2C)n[nH]1 | -6.5% (inactive) |
| CCC/C(C)=N\Nc1nc2c(c(=O)n(C)c(=O)n2C)n1C | 46.4% (active) |
| COc1ccc(Br)c(Cn2c(C)c(C(=O)NCc3cccs3)sc2=O)c1 | 3.6% (inactive) |
| CCOC(=O)C1=CCC2C(=O)N(Cc3ccccc3)C(=O)C12 (configuration not stated) | 7.8% (inactive) |
| CC(=O)Oc1ccc(NC(=O)CCC2CCCCC2)c(C(=O)O)c1 | 37.7% (active) |
| CC(=O)Nc1cc(-c2cccc(CO)c2)cn2c(-c3cccc(C(F)(F)F)c3)cnc12 | 0.9% (inactive) |
| CCCCc1c(-c2ccc(Br)cc2)ncn1CCc1ccccc1OC | -3.2% (inactive) |
| COc1ccc(-c2coc3c(C(=O)NC(C)C)cccc23)c(C)c1 | -5.4% (inactive) |

| Compound | inhibition |
| --- | --- |
| CCc1nc2c(OCCC3CCCCC3)cccn2c1N(C)C(=O)c1ccco1 | 1.8% (inactive) |
| CCCCC[C@H](C)N1C[C@@H](COCc2ccccc2)Oc2cc(N3CC[C@@H](N(C)C)C3)ccc2S1(=O)=O | -14% (inactive) |
| c1ccc2c(c1)CCc1snnc1-2 | 40.3% (active) |
| CC1CCc2c(sc3nc4n(c(=O)c23)CCS4)C1 (configuration not stated) | 43.2% (active) |
| Cc1cccc(C)c1Cn1c(C)c(C(=O)NCc2cccc(Cl)c2)sc1=O | -3.1% (inactive) |
| C=CCC[C@@H](CCCCC)OC(=O)/C=C/[C@@H](O)[C@H](O)C[C@H](O)CC=C | 4.2% (inactive) |
| Fc1cccc(Cc2c(-c3cccc(Cl)c3)nc3ccc(Br)cn23)c1 | 12.2% (inactive) |
| CCCNC(=O)c1cc2c(c(-c3cccc(-c4ccc(C#N)cc4)c3)n1)[C@@H](CCO)N(C(=O)CC)C2 | -8.6% (inactive) |
| CCOc1ccc(CNC(=O)C2CCCN(c3nnc(C)c4c(C)n(-c5ccccc5)nc34)C2)cc1 (configuration not stated) | 10.7% (inactive) |
| CN1CCN(c2ccc(NC(=O)c3cc(Cl)c4c(c3)OCCO4)cc2)CC1 | -0.9% (inactive) |
| Cc1ccc2[nH]cc(CCNC(=O)C3CCCCC3)c2c1 | 50% (active) |
| CN(C)c1ccc(C=C2C(=O)OC3(CCCC3)OC2=O)cc1 | 6.6% (inactive) |
| CN1CCN(CC#CCC2(O)c3ccccc3-c3ccccc32)CC1 | -6.9% (inactive) |
| O=C1NC[C@H](Cc2ccc(O)cc2)N(C[C@H]2CCCN2C[C@H](Cc2ccccc2)N2C[C@H](Cc3ccccc3)N(CCc3ccccc3)C(=O)C2=O)C1=O | -3.4% (inactive) |
| CCOc1ccc2[nH]c(=S)sc2c1 | 4.7% (inactive) |
| CC=CCn1c(SCCCc2ccccc2)nc2c1c(=O)[nH]c(=O)n2C | -3.4% (inactive) |
| CCc1nc2c(OCc3ccc(Cl)cc3Cl)cccn2c1N(C)C(=O)C(C)C | -7.2% (inactive) |
| COc1ccc(-c2ccc(C(=O)NCCN3CCOCC3)c3occc23)c(C)c1 | -4.4% (inactive) |
| CC(O)c1nc2c(c(=O)n(C)c(=O)n2C)n1C (configuration not stated) | 7.6% (inactive) |
| CC(C)Nc1nc(NCCOc2ccccc2Cl)c2sccc2n1 | -12.7% (inactive) |
| Cn1c(Nc2ccccc2)cc(=O)n(C)c1=O | 35.2% (active) |
| COc1ccc(/C=N/N(C)C2=NS(=O)(=O)c3ccccc32)cc1OC | -14.8% (inactive) |
| O=C(c1snnc1-c1ccccc1)N1CCOCC1 | -9% (inactive) |

| Compound | inhibition |
| --- | --- |
| CCCc1nc2c3ccccc3ccn2c1Cc1ccccc1C(F)(F)F | 1% (inactive) |
| Cc1nc2c(OCc3ccc(Cl)cc3)cccn2c1N(C)Cc1cccs1 | -1.1% (inactive) |
| CN(C(=O)c1ccccn1)c1nnc(-c2ccccn2)s1 | 40.4% (active) |
| CC(=O)Nc1cccc(-c2ccnc3c2CC(C)(C(=O)NCc2ccccc2)O3)c1 (configuration not stated) | -1.6% (inactive) |
| CC(C)C[C@@H](COCc1ccc(Cl)cc1)N1CCN(C(=O)c2ccc(Cl)cc2Cl)CCC1=O | -2.4% (inactive) |
| CC(=O)c1ccc(-c2cnc3c(NC=O)cc(-c4cccc(NS(C)(=O)=O)c4)cn23)cc1 | 3% (inactive) |
| Clc1cccc(Cc2c(-c3cccc(Cl)c3)nc3ccc(Cl)cn23)c1 | -3.7% (inactive) |
| COc1cc2cc(CN(CCN3CCCC3)C(=O)Nc3ccccc3Cl)c(=O)[nH]c2cc1OC | 56.9% (active) |
| CCCCc1c(-c2ccc(Cl)cc2)ncn1CCc1ccccc1OC | 0.1% (inactive) |
| CN(Cc1cn(Cc2ccc(C(F)(F)F)cc2)nn1)C1CN(Cc2cn(Cc3ccc(C(F)(F)F)cc3)nn2)S(=O)(=O)C1 (configuration not stated) | -10.7% (inactive) |
| OC(c1ccc(Cl)cc1)c1ncc(-c2ccc(Cl)cc2)[nH]1 (configuration not stated) | -8.9% (inactive) |
| OC(c1ccc(Cl)c(F)c1)c1ncc(-c2ccccc2Cl)[nH]1 (configuration not stated) | -8.1% (inactive) |
| COc1ccc(-c2cc3nc(NCCOc4ccccc4)ccn3n2)cc1 | -7% (inactive) |
| NC(Cc1ccc(F)cc1)c1csc(Nc2nncc3ccccc23)n1 (configuration not stated) | -21.6% (inactive) |
| O=S(=O)(NC1CCCCC1N1CCC(O)CC1)c1ccc(Cl)cc1 (configuration not stated) | 110% (active) |
| OC(c1ccccc1)c1nc(/C=C/c2ccc(C(F)(F)F)cc2)cs1 (configuration not stated) | -10.4% (inactive) |
| CCCCCn1nnnc1-c1nc2cc3ccccc3cc2[nH]c1=O | 4.1% (inactive) |
| Cc1cc(C)n2nc(C(=O)N3CCN(Cc4ccc5c(c4)OCO5)CC3)nc2n1 | -11.5% (inactive) |
| Fc1cccc(Cc2c(-c3ccc(Cl)cc3)nc3ccc(Cl)cn23)c1 | -6% (inactive) |
| COc1cc(C(=O)N2CCN(C3CCC(C)CC3)CC2)cc(OC)c1OC (configuration not stated) | -2.2% (inactive) |
| CCOc1ccc(CCN2C(=S)N([C@@H](CC(C)C)CN3CCC[C@@H]3CN3C(=S)NC[C@@H]3Cc3ccc(O)cc3)C[C@@H]2CC(C)C)cc1 | -7.7% (inactive) |
| Cc1nc2c(OCc3ccc(Cl)cc3Cl)cccn2c1N(C)CC1CC1 | -6% (inactive) |
| O=C(CCC(=O)N1CCN(S(=O)(=O)c2ccccc2)CC1)NC1CCCc2ccccc21 (configuration not stated) | 7.9% (inactive) |

| Compound | inhibition |
| --- | --- |
| COc1cc(/C=C2\SC(=S)N(Nc3ncc(C(F)(F)F)cc3Cl)C2=O)cc(OC)c1OC | 43.1% (active) |
| COC(=O)CN(c1nc(C)c(Cl)c(OC)n1)S(=O)(=O)c1ccc(C)cc1 | 41.2% (active) |
| Cc1ccc(C(=O)COc2cccc(NC(=O)c3ccco3)c2)cc1 | 44.6% (active) |
| Cc1c(NC(=O)c2cccnc2)c(=O)n(-c2ccccc2)n1C | 58.9% (active) |
| COc1ccccc1CNC(=O)[C@@H]1CCCN1C(=O)[C@@H]1Cc2ccccc2CN1C(=O)OC(C)(C)C | -3.1% (inactive) |
| NNC(=O)CNC(c1ccccc1)c1cc(Cl)ccc1NC(=O)c1ccccc1 (configuration not stated) | 43.2% (active) |
| Cc1ccc2nc(-c3ccco3)c(Cc3cccc(Cl)c3)n2c1 | 0% (inactive) |
| C[C@H]([C@@H](O)[C@@H](O)[C@@H](C)C(C)(C)C)[C@H]1CC[C@H]2C3CC[C@H]4C[C@H](OS(=O)(=O)O)[C@@H](OS(=O)(=O)O)C[C@]4(C)[C@H]3CC[C@]12C (some centres not stated) | 7.2% (inactive) |
| CCn1cc(C(=O)NCC2COc3ccccc3O2)c2cc(OC)c(OC)cc2c1=O (configuration not stated) | -4.2% (inactive) |
| COc1ccc(CNC(=O)CN(c2ccc(OC)c(Cl)c2)S(=O)(=O)c2ccc(C)cc2)cc1 | -6.9% (inactive) |
| O=C1Nc2ccccc2NC(c2ccc3c(c2)OCO3)=C1N(Cc1ccc(F)cc1)C(=O)c1ccco1 | -0.6% (inactive) |
| OC[C@@H]1CN(Cc2ccc(-c3ccccc3)cc2)C[C@H](n2cnc3c(NC4CCCC4)ncnc32)O1 | -4.6% (inactive) |
| O=C(NCCN1CCOCC1)c1ccccc1N1C(=O)[C@@H]2Cc3c([nH]c4ccccc34)C(c3cccc(Cl)c3)N2C1=O (some centres not stated) | -6.1% (inactive) |
| CCOC(=O)[C@]12CCC=C1N(Cc1ccco1)C(=O)[C@H](CC(=O)NCc1cccc(C(F)(F)F)c1)C2 | -2.2% (inactive) |
| O=C(CNC(=O)c1ccccc1F)c1ccc(Br)cc1 | -24.7% (inactive) |
| CCOCCC(=O)Nc1ccc2c(c1)c(=O)n(C)n2-c1ccc2ccccc2c1 | -6% (inactive) |
| CC(=O)Nc1ccc(CNc2nc(NCCN(C)C)nc3cc(-c4ccccc4)sc23)cc1 | -18.9% (inactive) |
| CC(C)C[C@H]1CNC(=O)C(=O)N1C[C@H]1CCCN1C[C@H](Cc1ccc(O)cc1)N1C[C@H](CC(C)C)N(CC2CCCCCC2)C(=O)C1=O | -9.5% (inactive) |
| COc1ccc(CCN(Cc2cc3cccc(C)c3[nH]c2=O)C(=O)N2CCCC2)cc1OC | -19.1% (inactive) |
| Cc1cc(O)c(C(=O)/C=C/c2c(F)c(F)c(F)c(F)c2F)c(=O)o1 | 39.9% (active) |
| CC(=O)Nc1cc(-c2ccccc2N(C)C)cn2c(-c3ccc(F)c(Cl)c3)cnc12 | -0.7% (inactive) |
| CC(C)Cc1nnc(NC(=O)CN2C(=O)NC3(CCCCC3)C2=O)s1 | 7.7% (inactive) |
| CCCCCCCCN1C(=O)[C@H](CC(=O)NCc2cccc3ccccc23)C[C@@]2(C(=O)OC)CCCCC=C12 | -5.2% (inactive) |
